Experimental data taken from PubChem BioAssay AID651813 (National Center for Advancing Translational Sciences (NCATS), 2012).
Out of some 2,100 compounds screened, about 1,100 (52%) were called active. Not shown: some 27% with an inconclusive outcome. The set was probably picked from earlier hits. Some of the results follow. Unmarked numbers belong to inactive results. Calls follow the shape of the dose curve; as a rule, active = well fitted inhibition curve with a large enough effect; inconclusive = small, poorly fitted or top-dose-only effect; inactive = no such curve, though single readings can be large or run the other way.

biological target: DNA dC->dU-editing enzyme APOBEC-3G (Homo sapiens) (UniProt Q9HC16); assay: qHTS for inhibitors of Vif-A3G interactions: Cherry picks counterscreen; conditions: HeLa A3G-eYFP + Vif (tagged APOBEC3G with the HIV-1 protein that degrades it), eYFP fluorescence, 24 h;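 also: hits raise yellow fluorescence by blocking Vif-driven A3G-eYFP degradation; nearly all actives have a fitted effect of over 70% in size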;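 as to max response: max response given as percent of control signal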
Sequence (Q9HC16 whole entry, looked up): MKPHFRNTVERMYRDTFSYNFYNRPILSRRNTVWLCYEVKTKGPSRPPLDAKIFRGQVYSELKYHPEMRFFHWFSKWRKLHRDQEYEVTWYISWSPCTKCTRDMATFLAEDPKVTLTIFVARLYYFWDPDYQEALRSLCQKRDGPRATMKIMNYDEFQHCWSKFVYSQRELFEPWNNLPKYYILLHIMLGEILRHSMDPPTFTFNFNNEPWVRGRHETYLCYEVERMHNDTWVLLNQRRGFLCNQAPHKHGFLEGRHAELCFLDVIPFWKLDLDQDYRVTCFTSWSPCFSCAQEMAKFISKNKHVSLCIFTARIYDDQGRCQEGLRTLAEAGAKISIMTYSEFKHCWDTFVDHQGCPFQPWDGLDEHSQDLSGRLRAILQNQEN
How it was run: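 HeLa cells stably expressing A3G-eYFP and Vif were treated for 24 h at 37 deg C with compounds at several concentrations; yellow fluorescence (Ex 488 nm, Em 500-530 nm) read by Acumen Explorer, MG132 as positive control.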
Potency is read from the fitted curve at half-maximal effect.

SMILES | Potency | max response
Cc1ccc2nsnc2c1NC(=O)c1ccc(-c2cc(Cl)ccc2Cl)o1 | 14 µM (active) | –
CCOCCC(=O)Nc1ccc2c(c1)c(=O)n(C)n2C/C=C/c1ccccc1 | 11.2 µM (active) | –
N#Cc1cc2ccccc2nc1SCc1ccccn1 | 23.1 µM (active) | –
COc1ccc(C2C(C#N)=C(N)Oc3c2ccc2cccnc32)cc1OC (stereo unspecified) | 1.77 µM (active) | –
O=C(NC(=S)N1CCN(C2CCCCC2)CC1)c1ccccc1 | – | -11.9%
O=C(COC(=O)c1ccc(NS(=O)(=O)c2cccs2)cc1)NCc1ccco1 | 15.8 µM (active) | –
O=C1S/C(=C/c2ccc(N3CCOCC3)o2)C(=O)N1Cc1c(F)cccc1Cl | 2.8 µM (active) | –
CCOC(=O)c1c(C)nc2sc(C(=O)Nc3ccc(OC)cc3)c(N)c2c1-c1ccc(OC)cc1 | 1.98 µM (active) | –
CN(C)c1ccc(/C=C2/C[N+](C)(C)C/C(=C/c3ccc(N(C)C)cc3)C2=O)cc1 | 8.2 µM (active) | –
O=[N+]([O-])c1ccc(N/N=C/c2c[nH]c3ccccc23)cc1 | 16.4 µM (active) | –
CC1CCN(c2ccc3c(c2)S(=O)(=O)c2cccc(C(=O)NCc4cccc(F)c4)c2C3=O)CC1 | 14 µM (active) | –
CCn1c(/C=C/c2ccc([N+](=O)[O-])o2)nc2ccccc2c1=O | 20.6 µM (active) | –
CC(C)N1CCc2c(sc(NC(=O)c3ccc(S(=O)(=O)N4CCOCC4)cc3)c2C#N)C1 | 8.2 µM (active) | –
CCN(CC)S(=O)(=O)c1cc([N+](=O)[O-])ccc1N=Nc1c(O)[nH]c2ccccc12 | 23.1 µM (active) | –
Cc1ccc2ccc3cc(C(=O)Nc4ccc(C)c(F)c4)nc3c2[nH]1 | – | -25.1%
CCn1ncc(/C=N\NC(=O)c2csc3ccccc23)c1C | 5.59 µM (active) | –
O=C1CN(C(=O)c2cc(Br)c(Br)s2)c2ccccc2N1 | 12.5 µM (active) | –
O=C(NNC1=Nc2cccc3cccc1c23)c1ccc(Br)cc1 | 23.1 µM (active) | –
COc1ccc(S(=O)(=O)Nc2cccc(-c3ccc4nncn4n3)c2)cc1F | 4.44 µM (active) | –
COc1cccc2sc(Nc3nc(-c4cc5ccccc5oc4=O)cs3)nc12 | 3.96 µM (active) | –
O=Cc1s/c(=N\S(=O)(=O)c2ccccc2)n(CCCCl)c1Cl | 8.2 µM (active) | –
CCN1/C(=C/c2cc[n+](C)cc2)C=Cc2cc(C)ccc21 | 23.1 µM (active) | –
Cc1ccc(N/C(N)=N/c2nc(CSc3nnc(C)s3)cc(=O)[nH]2)c(C)c1 | 2.8 µM (active) | –

SMILES | Potency | max response
COc1cc(/C=C(/C#N)c2nc3ccccc3[nH]2)ccc1OC(=O)c1ccco1 | – | 51.6%
Cc1ccc(Nc2nc(Cl)c(C=O)s2)cc1Cl | 13 µM (active) | –
Cc1cc(NC(=O)NC(=O)c2ccccc2NC(=O)C(C)N)ccc1Oc1ncc(Br)cn1 (stereo unspecified) | 0.444 µM (active) | –
CCCCN(CCCC)c1ccc(/C=C/c2ccnc3ccccc23)cc1 | 16.4 µM (active) | –
COc1ccc(/C=N/NC(=O)c2cccnc2)cc1COc1ccc(NC(C)=O)cc1 | 12.5 µM (active) | –
COc1cc(C2C(C#N)=C(N)Oc3cc(O)ccc32)cc2c1OCO2 (stereo unspecified) | 11.2 µM (active) | –
Cc1nc(-c2ccc(Cl)cc2)sc1C(=O)NN | 15.8 µM (active) | –
COc1cc(C2c3cc4c(cc3C(OC3OC5COC(c6cccs6)OC5C(O)C3O)C3COC(=O)C23)OCO4)cc(OC)c1O (stereo unspecified) | – | -84.8%
Cc1cc(N2CCCC2)ccc1/C=C1\NC(=S)N(C)C1=O | 1.64 µM (active) | –
CCCOc1ccc(NC(=O)CC2C(=O)N(c3ccc(OCC)cc3)C(=S)N2C2CC2)cc1 (stereo unspecified) | – | -18.2%
O=[N+]([O-])c1ccc(-c2ccc(/C=N/Nc3nc(NCc4ccccc4)nc(N4CCOCC4)n3)o2)cc1 | 10.3 µM (active) | –
CCN1CCc2nc3sc(C(=O)c4ccccc4)c(N)c3cc2C1 | 18.4 µM (active) | –
CC1CCCCC1NC(=O)/C(C#N)=C/C=C/c1ccccc1[N+](=O)[O-] (stereo unspecified) | 14 µM (active) | –
CCOc1cc(Br)cc(/C=C2\SC(=Nc3ccccc3)NC2=O)c1O | – | -7.55%
O=C(O)c1cc(-c2ccc(/C=C3/SC(=S)N(Cc4ccccc4)C3=O)o2)ccc1Cl | 18.4 µM (active) | –
O=[N+]([O-])c1ccc(N2CCN(Cc3ccccc3)CC2)c2c1no[n+]2[O-] | 12.5 µM (active) | –
O=C1C=CC(O)(c2cc(=O)c3c(O)cc(O)cc3o2)C=C1 | 7.9 µM (active) | –
C=C(C(=O)c1ccccc1)C(C(=C)C(=O)c1ccccc1)c1ccc(OC)cc1 | 9.94 µM (active) | –
CCOc1ccc(C(C)=O)cc1COc1cccnc1[N+](=O)[O-] | 12.5 µM (active) | –
COc1ccc(N=Cc2c(O)c3ccccc3n2C(C)=O)cc1 | 14.6 µM (active) | –
COc1cccc(N2CCN(Cc3nc4scc(-c5ccccc5)c4c(=O)[nH]3)CC2)c1 | 12.5 µM (active) | –
COCCNC(=S)NN=C1CCCCCC1 | – | 0.0981%
COc1ccc(C(=O)c2sc3nc4c(c(C(F)(F)F)c3c2N)CN(C(C)=O)CC4)cc1OC | 18.4 µM (active) | –

SMILES | Potency | max response
NC(=O)CSc1nc2c(sc3ccccc32)c(=O)n1CCCC(=O)NCC1CCCO1 (stereo unspecified) | – | -5.1%
COc1cc(OC)c(OC)cc1/C=C1\Oc2cc(OCC(=O)N3Cc4ccccc4C[C@H]3C(=O)O)ccc2C1=O | 2.06 µM (active) | –
COc1ccc(OC)c(NC(=O)c2cc(-c3cc(C)cc(C)c3O)n[nH]2)c1 | – | -1.73%
CCCCCCc1cc2cc(-c3nnc(-c4ccccc4O)o3)c(=O)oc2cc1O | – | 54.5%
CCCCCCN1C[C@H](O)[C@@H](n2cc(COC(=O)c3ccccc3)nn2)C[C@@H]1c1ccc(C)cc1 | – | 4.43%
CCCNC(=O)c1ccccc1NC(=O)c1ccc2c(c1)NC(=O)C(C)S2 (stereo unspecified) | 7.04 µM (active) | –
Cc1ccc(-c2nc(C=Nc3ccc(O)cc3)c(O)o2)cc1 | – | -18.6%
CCCCn1c(N)c(N(CCC(C)C)C(=O)c2ccc([N+](=O)[O-])o2)c(=O)[nH]c1=O | – | -4.38%
Cc1ccsc1/C=N\NC(=O)c1n[nH]c2c1CCC2 | 7.04 µM (active) | –
N#Cc1ccc(-c2cccs2)nc1SCc1c(F)cccc1Cl | 1.84 µM (active) | –
COc1ccc2[nH]cc(/C=C/c3cc[n+](C)cc3)c2c1 | 9.2 µM (active) | –
Cc1nonc1NC(=O)CSc1nc2c(C)cccc2cc1C#N | 20.6 µM (active) | –
COc1cc2c3nnc(-c4ccc(F)cc4)c-3cn(Cc3ccc(C)cc3)c2cc1OC | 9.94 µM (active) | –
Cc1nc2cc(NC(=O)CSc3nc4c(C)cccc4cc3C#N)ccc2s1 | 20.6 µM (active) | –
COc1ccc(OC)c2sc(NC(=O)CCS(=O)(=O)c3ccccc3)nc12 | – | -5.13%
Cc1cccn2c(=O)c3cc(C#N)c(=NC(=O)c4cccs4)n(CCCOC(C)C)c3nc12 | – | -8.85%
Cc1cccc(C=Nc2ccccc2C(N)=O)c1 | 9.94 µM (active) | –
O=c1[nH]c2ccccc2n2c(=S)[nH]nc12 | – | -15.5%
CC(C)(C)OC(=O)NC(Cc1ccccc1)C(=O)N1CCC(C(=O)NCC(=O)Nc2ccc(F)cc2)CC1 (stereo unspecified) | 23.1 µM (active) | –
Cc1cccc(N=C2NC(=O)/C(=C/c3cccn3C)S2)c1 | – | -23.6%
c1ccc2c(c1)nc(N1CCOCC1)c1nnnn12 | – | -18.6%
COc1cccc(Cn2c(-c3nonc3N)nc3ccccc32)c1 | 1.25 µM (active) | –
O=C(O)c1ccc(-c2ccc(/C=N/Nc3ccc([N+](=O)[O-])cc3)o2)cc1 | 15.8 µM (active) | –

SMILES | Potency | max response
S=C(Nc1ccccc1)N1CCn2c1nc1ccccc12 | – | -19.9%
Cc1noc(C)c1COc1cccc(C(=O)OCC(=O)N2CC(=O)Nc3ccccc32)c1 | 5.59 µM (active) | –
CC(=O)Nc1ccc(-c2ccnc3c2CC(C(=O)Nc2cccc(N(C)C)c2)O3)cc1 (stereo unspecified) | 9.94 µM (active) | –
Nc1nonc1-c1nc2ccccc2n1CC(=O)Nc1cccc(C(F)(F)F)c1 | 18.4 µM (active) | –
CN(C)c1ccc(/C=C/c2nc3ccccc3c(=O)n2CCO)cc1 | 20.6 µM (active) | –
Cc1cccc(Cn2c(=O)n(CCCC(=O)NCc3ccco3)c(=O)c3ccccc32)c1 | 14 µM (active) | –
COc1ccc(-c2c(C#N)c(N)nc(Sc3ccc(Cl)cc3)c2C#N)cc1 | – | -11.5%
CC(C)C1C(=O)N(Cc2cn(CCC3OCCCO3)nn2)CCS(=O)(=O)N1Cc1ccc(-c2cccc(CO)c2)cc1 (stereo unspecified) | – | -8.99%
O=C1S/C(=C/c2ccc(N3CCOCC3)o2)C(=O)N1Cc1ccc(F)cc1 | 7.04 µM (active) | –
Cc1ccc(NC(=O)c2ccc([N+](=O)[O-])s2)cc1S(=O)(=O)N1CCOCC1 | – | -5.77%
Cc1ccc(NC2=C(Cl)C(=O)N(C3CCCCC3)C2=O)cc1 | – | 6.01%
COc1cccc(C(=O)Nc2ccc(N3CCCC3)cc2)c1 | 5.59 µM (active) | –
CCN(CC)c1ccc2cc(-c3nc4sc5c(c4c(=O)[nH]3)CCC(C(C)(C)C)C5)c(=O)oc2c1 (stereo unspecified) | – | 48%
COc1cc(NC(=O)c2ccco2)c(C(=O)OCC(=O)c2c[nH]c3ccccc23)cc1OC | – | -2.18%
C=C(C)CNC(=S)NNC(=O)c1ccco1 | – | 8.06%
CC(=O)Nc1cccc(-c2ccnc3c2CC(C(=O)Nc2ccc4c(c2)OCO4)O3)c1 (stereo unspecified) | 1.25 µM (active) | –
CN(C)c1ccc(/C=C/c2ccnc3c(Cl)ccc(Cl)c23)cc1 | 3.26 µM (active) | –
COc1ccc(-c2n[nH]c3c2CN(C(=O)c2ccc(OC)c(OC)c2)CC3)cc1 | 9.94 µM (active) | –
COc1ccccc1CCC(=O)Nc1ccc2c(c1)c(=O)n(C)n2-c1cccs1 | 3.53 µM (active) | –
O=C(CCCCl)Oc1ccc2cc(-c3ccc4ccccc4n3)c(=O)oc2c1 | – | 32.5%
COc1cc(-c2noc(C)c2/C=C/c2ccc(OC(C)=O)cc2)cc(OC)c1OC | 0.627 µM (active) | –
CCn1c(=O)c2cc(C(=O)NCCCOC)sc2c2ccccc21 | 7.04 µM (active) | –
